High-throughput results as filed in PubChem BioAssay.
This is a sample that favours compounds with a hit; in the whole collection about 11% have one here.
INS promoter inh = TRM-6 insulin promoter activity inhibition. TRM-6 cells (human fetal islet line), insulin promoter-eGFP reporter, imaging; reporter expression induced with tamoxifen. inhibition, % at 2 µM. hit rate 0.9% among 130,000;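 active = inhibition above the mean plus 3 SD, with well images judged a real hit on visual review, cut at about 60% in these data, passing the limit was not always enough; inconclusive = inhibition over the cutoff but images rejected on review; inactive = inhibition not above the cutoff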
WT yeast gro inh = growth inhibition of WT yeast, mitochondrial fusion screen. mitochondrial fusion phenotypic screen, WT strain. inhibition, % at 10 µM. hit rate 2.1% among 190,000. AID 1362; in the data active = inhibition above about 58%; tested in S. cerevisiae
Insulin prom up = MIN6 insulin promoter up-regulation; AID 1625; MIN6 insulin promoter-GFP reporter, high-content imaging; hits give high values; hit rate 0.3% among 190,000; z-score at 5 µM;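 active = z-score above 3 at 5 µM with at least 500 cells counted in the well; inconclusive = wells under 500 cells, flagged as cytotoxic or low count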
Autophagy mod = alters autophagy in cells. MEF GFP-LC3 puncta imaging; test concentration mostly 10 µM. calls only at 10 µM (by protocol). hit rate 0.98% among 190,000. AID 463193;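 active = percentage of spot-positive cells more than 3 SD above its plate mean, without a fluorescence outlier flag or 80% toxicity; inconclusive = no clear call, values can overlap the other calls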;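 note: spot-positive cell cutoff set from DMSO-treated cells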
Lmaj promast = inhibitors of Leishmania major promastigote growth | Leishmania major promastigotes, resazurin fluorescence viability | inhibition, % at 10 µM | hit rate 9% among 200,000; in the data active = inhibition above about 50%;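 note: promastigotes grown with compound for 44 hours at 28 °C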
* = called active by the depositor; i = inactive; ? = inconclusive; / = no result shown; + = active, no number.

SMILES | INS promoter inh | WT yeast gro inh | Insulin prom up | Autophagy mod | Lmaj promast
CC1=C(C)C(=O)NC(Nc2nc(C)c3cc(C)cc(C)c3n2)N1 (configuration not stated) | -14 | / | / | + | 100*
Cc1cc(C)cc(NS(=O)(=O)c2cnc(Cl)c(Cl)c2)c1 | -20 | 5 | 0.18 | i | 82*
COCCNC(=O)/C(C#N)=C/c1ccc(-c2ccc(S(=O)(=O)N3CCOCC3)cc2)o1 | 14 | 2 | 0.23 | i | 78*
CCCCCCc1cc2cc(C(=O)OCC)c(=O)oc2cc1O | / | / | -1.7 | / | /
CCc1c(C)sc(NC(=O)c2cc(C)on2)c1C#N | -3 | 7 | / | i | 5
O=C(O)CCCC(=O)NCCCCc1ccccc1 | 18 | 6 | 0.9 | i | -6
CN(C)CC(O)CN1C(=O)NC(C)(C)C1=O (configuration not stated) | / | -16 | / | i | -6
CCc1cc(=O)[nH]c(SCc2ccc(C)cc2)n1 | / | -5 | -1.4 | i | -21
O=C(CNCC1CCCCC1)Nc1ccc(OC(F)(F)F)cc1 | 8 | 31 | -0.14 | i | -9
CCOC(=O)c1cc2ccc3ccccc3c2s1 | -8 | 60* | -0.26 | i | 0
CCOc1ccc(-c2csc(/C(C#N)=C\c3ccc(O)c([N+](=O)[O-])c3)n2)cc1 | -20 | 31 | -1.6 | i | -3
Cc1cc2cc(CN(Cc3cccs3)C(=S)NCC3CCCO3)c(=O)[nH]c2cc1C (configuration not stated) | -8 | 8 | -1.6 | i | 96*
COc1cc([N+](=O)[O-])cc2sc(NC(=O)C3CC3)nc12 | 0 | -24 | -0.48 | i | -11
COc1ccc(C(=O)C2CCCN(Cc3ccc(C#CCCO)cc3)C2)c(OC)c1 (configuration not stated) | / | 3 | / | i | -2
CN(CC1COc2ccccc2O1)C(=S)Nc1ccccc1 (configuration not stated) | -9 | / | / | i | 9
O=C(N/N=C/c1ccccn1)c1cc(-c2ccc3ccccc3c2)n[nH]1 | / | -3 | 0.25 | i | 84*
c1ccc2nc(-c3nc4ccccc4[nH]3)ccc2c1 | 32 | 13 | 0.06 | i | -3
CCS(=O)(=O)NCCNc1ccc([N+](=O)[O-])cc1 | / | -1 | / | i | -3
Cc1ccc(Sc2c(O)c3ccccc3n(C)c2=O)cc1 | 29 | -24 | -0.2 | i | -3
COc1ccccc1C(=O)N/C(=C\c1ccc(Br)cc1)C(=O)NCCC(=O)O | / | -21 | / | i | -10
CCn1c(SCC(=O)Nc2ccc3c(c2)OCCO3)nnc1-c1c[nH]c2ccccc12 | / | -15 | -0.08 | i | 60*
COc1ccc(F)cc1C(=O)C1CCCN(Cc2c(C)n(C)n(-c3ccccc3)c2=O)C1 (configuration not stated) | / | 0 | / | i | -6
CC(C)(C)N1CSC(=S)N(Cc2ccccc2)C1 | -4 | 1 | -0.2 | i | 91*
CC(C)NC(=O)CSc1nc(N)c(NC(=O)c2ccco2)c(=O)[nH]1 | / | -14 | -0.39 | i | -11
COC(=O)N1CCN(c2ccc(Cl)c(Cl)c2)CC1 | -50 | 32 | / | i | 21
SMILES | INS promoter inh | WT yeast gro inh | Insulin prom up | Autophagy mod | Lmaj promast
CCc1nnc(NC(=O)c2ccc(S(=O)(=O)N(C)c3ccccc3)cc2)o1 | -36 | 18 | / | i | 83*
NC(=O)C1CCCN(Cc2ccc(Cl)cc2)C1 (configuration not stated) | 55 | -8 | 0.74 | i | 79*
CCC(=O)Nc1nnc(-c2ccccn2)o1 | / | -9 | -0.04 | i | -3
COc1cc(NC(=O)COC(=O)c2n[nH]c3ccccc23)c(C)cc1[N+](=O)[O-] | / | 8 | 1.1 | i | 2
Cc1cccc(C)c1NC(=O)CCCN1CC(C)OC(C)C1 (configuration not stated) | -3 | -5 | 1.3 | i | 66*
O=C(CN1CCC(n2nnc3cc(F)ccc32)CC1)N1CCCc2ccccc21 | 45 | -3 | 0.04 | i | 9
Cc1c(CCOC(=O)CC23CC4CC(CC(C)(C4)C2)C3)sc[n+]1CC(=O)c1ccccc1 | / | 3 | -0.88 | i | 92*
CC(=O)Nc1cccc(/C(C)=N/NC(=O)c2ccc(CN3CCOCC3)cc2)c1 | / | -1 | -1.2 | i | -5
CC(C)=CCc1c(O)ccc(C(=O)Cc2ccccc2)c1O | -3 | 81* | 0.87 | i | 13
CCOC(=O)c1c(OCC)[nH]c2c1cc(O)c1ccccc12 | / | 59* | -0.45 | i | 99*
O=C(c1ccc(S(=O)(=O)c2ccccc2Cl)c([N+](=O)[O-])c1)N1CCCCCC1 | 11 | -8 | 0.37 | i | 98*
CC(O)CC(C(=O)NNc1ccccc1)C(=O)NNc1ccccc1 (configuration not stated) | / | 53 | 0.01 | i | 63*
O=C(NCC1CCCO1)c1ccccn1 (configuration not stated) | 75* | 2 | / | i | -2
CCOC(=O)/C(=C\c1cccc(O)c1)c1nc2sc(C)c(C)c2c(=O)[nH]1 | 0 | -11 | 0.38 | i | 99*
N#Cc1cc2ccccc2nc1N | / | 0 | 1.2 | + | -3
CCNc1nc(NCC)nc(Oc2ccc(OCC)nn2)n1 | 7 | 5 | -0.31 | i | -8
O=C(COc1ccc(Cl)cc1Cl)NCCCN1CCOCC1 | -9 | 19 | -0.71 | i | 94*
OCC1(Cc2ccccc2)CCN(C2CCN(c3ccc(F)c(F)c3)CC2)CC1 | -47 | -23 | 0.24 | i | 98*
Cc1cccc(C(=O)NC(=S)Nc2ccc(S(=O)(=O)N(C)c3ccccc3)cc2)c1 | -13 | 41 | -0.26 | i | 100*
CN(C)S(=O)(=O)c1ccc(Cl)c(NC(=O)CN2CCC(Cc3ccccc3)CC2)c1 | / | 31 | -0.19 | i | 3
CCC(C)NCC(=O)Nc1ccc(S(N)(=O)=O)cc1 (configuration not stated) | / | -22 | -0.33 | i | -5
Cc1cc(NC(=O)CSc2nnc(-c3c[nH]c4ccccc34)n2-c2ccc(Cl)cc2)no1 | -24 | -20 | / | i | 89*
O=c1c2ccccc2nc2c3ccccc3cnn12 | 27 | 5 | -0.03 | i | 8
Oc1[nH]c(N=C2N=c3ccccc3=N2)c2ccccc12 | / | / | 0.24 | / | /
CCOC(=O)c1c(C)[nH]c(C(=O)OCC(=O)Nc2ccc(OC)c(Cl)c2)c1C | -9 | 0 | / | i | 0
